Experimental data taken from PubChem BioAssay AID488777 (Sanford-Burnham Center for Chemical Genomics, 2010).
Unmarked numbers belong to inactive results. How the calls were made is not given here.

Test: AlphaScreen signal interference by SUMOylation inhibitors, SAR follow-up, artefact control for SUMOylation inhibitor project, biochemical (AID 488777)
Conditions: purified counter-screen enzymes, TR-FRET, 60 min

Work on `CCCCNC(=O)c1c(NC(=O)c2ccccc2)n(Cc2ccccc2)c2nc3ccccc3nc12` yielded an IC50 greater than 100 µM.
